A selection: hits, their analogues and other compounds. The true share with any hit is near 4.7%.
D1 antag: antagonists of human D1 dopamine receptor | P21728 | HEK293 TREx D1 cells, calcium flux, dopamine EC80; stronger effect = lower value | activity change, negative = inhibition, % at 10 µM | actives 3.2% (n = 360,000); in the data active = activity change below about -30%
Target sequence (P21728 whole entry, looked up): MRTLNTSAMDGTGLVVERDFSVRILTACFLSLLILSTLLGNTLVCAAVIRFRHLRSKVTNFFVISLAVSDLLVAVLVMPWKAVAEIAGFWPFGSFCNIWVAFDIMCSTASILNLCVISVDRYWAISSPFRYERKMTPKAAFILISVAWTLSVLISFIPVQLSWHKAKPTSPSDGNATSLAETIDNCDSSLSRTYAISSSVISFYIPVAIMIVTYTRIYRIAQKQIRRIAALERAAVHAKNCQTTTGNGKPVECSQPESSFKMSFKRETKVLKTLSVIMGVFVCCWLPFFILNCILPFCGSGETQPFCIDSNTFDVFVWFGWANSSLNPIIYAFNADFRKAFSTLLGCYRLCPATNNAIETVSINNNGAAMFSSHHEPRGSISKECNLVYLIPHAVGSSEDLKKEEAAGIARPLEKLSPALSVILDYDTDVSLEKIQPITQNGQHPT
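HEK293 T-REx cells expressing inducible, force-coupled D1 receptor; no-wash Ca dye, 30–90 min RT. Cmpd → 180 s read at 1 Hz → EC80 DA → 180 s read.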
TRHR PAM: allosterically enhances the human TRH receptor; TRHR cells, fluo-8 calcium fluorescence, EC20 TRH enhancement; P34981; actives 0.66% (n = 360,000); enhancement, % at 2 µM; in the data active = enhancement above about 30%
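TRHR-expressing cells loaded with fluo-8 calcium dye were read kinetically (ex 480/em 530) during compound addition, then stimulated with an EC20 of TRH (10 nM final). Enhancement of the Gq-mediated intracellular calcium response was scored.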
D1 potentiator: potentiators of human D1 dopamine receptor; AID 504651; P21728; actives 0.036% (n = 360,000); potentiation, % at 10 µM; HEK293 TREx D1 cells, calcium flux, dopamine EC20 potentiation; in the data active = potentiation above about 30%
D1 agonist: agonists of human D1 dopamine receptor; P21728; HEK293 T-REx D1 cells, calcium flux, agonist mode; activation, % at 2 µM; actives 1% (n = 360,000); AID 504660
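Agonism was scored from calcium flux recorded over 180 s (1 read/s) after pintool compound addition, following a 10-cycle baseline. Cells were inducible force-coupled HEK293 TREx D1, plated overnight at 30 C and loaded with no-wash calcium dye.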
TRHR ag: agonists of human TRH receptor; TRHR cells, calcium flux fluo-8, FDSS agonist mode; activation, % at 2 µM; actives 0.18% (n = 360,000)
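TRHR-expressing cells loaded with fluo-8 calcium dye; 23 nL library compound pin-transferred, kinetic FDSS fluorescence (Ex 480/Em 530) recorded about 180 s for agonist-induced calcium release, before a 10 nM TRH EC20 addition for potentiator mode.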
Large screens that a line does not name were inactive; ! = not active in a repeat. Cut-off read from the data, not from the text of the source, unless noted: active = activation above about 30%; inactive = the rest.

COc1ccc(S(=O)(=O)N(CC(=O)NC2CC2)c2ccc(C)cc2)cc1	none
Cc1ccc(N(Cc2ccccc2)C(=O)c2cc(S(=O)(=O)N3CCOCC3)ccc2C)cc1	none
COc1ccc2oc(=O)cc(CN3CCN(C(=O)c4ccccc4Br)CC3)c2c1	none
Cc1ccc(NC2=CC(=O)CC(C)(C)C2)cc1F	none
Cc1ccc(-n2nnnc2SCC(=O)Nc2ncc(Cc3ccccc3Cl)s2)cc1	none
O=C(O)c1ccccc1-c1ccc(/C=C2\SC(=O)N(c3ccccc3)C2=O)o1	none
COc1cc(/C=C(/C#N)C(=O)c2c(C)[nH]c3ccccc23)ccc1OCC#N	none
O=C(Nc1csc([N+](=O)[O-])c1)Nc1c(Cl)cccc1Cl	D1 antag -45
Cc1nnc(SCC(=O)N2CCN(c3ccccc3)CC2)n(N)c1=O	TRHR PAM 38
O=C1NC2(NN1c1ccccc1)C1CC3CC(C1)CC2C3 (stereo not drawn)	D1 agonist 43
COCCn1c(C)cc(O)c(C(c2ccc(F)cc2)N2CCN(c3ccccc3)CC2)c1=O (stereo not drawn)	none
CCOc1ccc(OCCCCNC(C)(C)C)cc1	D1 antag -81.1
CC(C)CC(NC(=O)C1CCC(C)CC1)C(=O)Nc1ccccc1F (stereo not drawn)	none
CCCCN(C)C(=O)Cn1c(C2CC(=O)N(c3ccc(C)cc3)C2)nc2ccccc21 (stereo not drawn)	none
CCN(C(=O)C(=O)Nc1ccc2nc3n(c(=O)c2c1)CCCCC3)c1ccc(F)cc1	D1 antag -38.8
Nc1nonc1-n1nnc(C(=O)N/N=C/c2cccc(Cl)c2)c1CSc1ccc(Cl)cc1	none
Cc1nc(-c2ccc(NC(=O)c3ccco3)cc2)cs1	none
O=C(O)c1ccc(Nc2nc3ccccc3n3cnnc23)cc1	none
CN(C)CCCN(C(=O)CCc1ccccc1)c1nc2c(F)cccc2s1	D1 agonist 35
CCCN1CCc2c(sc(NC(=O)c3ccc(S(=O)(=O)N4CCN(C(=O)OCC)CC4)cc3)c2C(N)=O)C1	none
O=C(CCn1cnnn1)N1CCCC(Nc2ccc(F)cc2)C1 (stereo not drawn)	D1 antag -35
CN(CC(=O)Nc1ccc(OC(F)(F)F)cc1)C(=O)c1ccc(N2CCCC2=O)cc1	D1 antag -32
COc1ccc(C(=O)NCc2ccc(Cl)c(Cl)c2)cc1OC	none
COc1ccc(C)cc1N(CC(=O)NCCSCc1ccco1)S(=O)(=O)c1ccc(C)cc1	TRHR PAM 33.3
CCOc1ccc(OCC)c(NC(=O)C2CCN(S(=O)(=O)c3ccc4c(c3)CC(C)N4C(C)=O)CC2)c1 (stereo not drawn)	D1 antag -35!
O=c1c2ccccc2nnn1Cc1nnc(-c2ccccc2Br)o1	D1 agonist 47
O=C1CC(c2ccco2)Cc2nc(NCC3CCCO3)ncc21 (stereo not drawn)	D1 antag -32
CCCCCc1ccc(OCCCC[n+]2cccc(C)c2)c(CCCCC)c1	none
O=C(Nc1ccc2cn[nH]c2c1)c1c(Cl)cccc1Cl	none
Cc1cc(OCC(=O)NC(C)C)cc(C)c1Cl	D1 antag -31.5
O=C(Nc1nc(-c2cccs2)cs1)C1=COCCO1	D1 antag -82
CSc1nc2cc(S(=O)(=O)N3CCCCC3)ccc2s1	D1 antag -31
Cc1cccc(C)c1NC1=NC2(CCCCC2)N=C(N)N1	none
Cc1nc2ccc(NC(=O)c3cncc(Br)c3)cc2s1	D1 antag -36.1
CCN(CC(=O)NC(C)(C)C)C(=O)c1ccc2c(c1)S(=O)(=O)c1ccccc1C2=O	none
COc1ccc(NC(=O)Nc2ccc3c(c2)N(C)C(=O)CS3)cc1Cl	D1 antag -33
CC(C)[C@H]1C(=O)Nc2ccccc2N1C(=O)N[C@@H](Cc1ccccc1)C(=O)N[C@H](Cc1ccccc1)C(=O)O	none
COc1cc(/C=C2\SC(=S)N(NC(=O)c3cccc(O)c3)C2=O)ccc1O	D1 agonist 110.0, TRHR ag 75.0
CCCCNC(=O)c1sc(=S)n2c1[nH]c(=O)c1ccccc12	D1 agonist 30.3
COc1cccc(NC(=O)C2CCN(S(=O)(=O)c3c(C)noc3/C=C/c3cccs3)CC2)c1	none
C[C@H](NC(=O)c1nc[nH]c1C(=O)N[C@@H](Cc1ccccc1)C(=O)OCc1ccccc1)C(=O)OCc1ccccc1	D1 antag -30.9
Cc1ccc(CS(=O)(=O)c2ncc(Cl)c(C(=O)Nc3ccc(OC(F)F)cc3)n2)cc1	none
O=C(Nc1ccon1)Nc1cccc(Cl)c1Cl	none
